Results on 26 compounds are retold here after PubChem BioAssay.
Also: test concentration not given here.

A short description of the first assay: compound effects on hepatocellular carcinoma cell viability – HepG2, calcein-AM fluorescence, 48 h, basal, profiling panel (AID 1164). As to conditions: higher = more signal.
On to `CN1C(=O)C2C=CC(C(O)c3ccccn3)N(Nc3ccccc3)C2C1=O` (stereo unspecified), for which the z-score was -0.164. In the case of `COc1ccc(C#Cc2ccc3c(c2)[C@]2(C(=O)N3)[C@H](c3ccc(O)cc3)N3[C@H](c4ccccc4)[C@H](c4ccccc4)OC(=O)[C@H]3[C@@H]2C(=O)N2CCCCCCC2)cc1`, the z-score is 0.629. Regarding `O=C1OCCC=C[C@H]2OC34C=CCN(Cc5ccccc5)C(=O)[C@H]3N(CCCCCO)C(=O)[C@@H]4C12` (stereo partly specified), the z-score was 0.889. In the case of `COC(=O)C(CC#Cc1ccc2c(c1)[C@]1(C(=O)N2)[C@H](C(=O)NC[C@H](O)c2ccccc2)[C@H]2C(=O)O[C@H](c3ccccc3)[C@H](c3ccccc3)N2[C@@H]1c1ccc(OCCO)cc1)C(=O)OC`, the z-score is 0.0255. In the case of `COCCOC(=O)N1C(=O)[C@@]2(c3cc(C#CCNC(N)=O)ccc31)[C@H](c1ccc(O)cc1)N1[C@H](c3ccccc3)[C@H](c3ccccc3)OC(=O)[C@H]1[C@@H]2C(=O)NC[C@H](O)c1ccccc1`, the z-score is 0.108. In the case of `COC(=O)[C@@]1(Cc2ccccc2)[C@H]2c3cc(C(=O)N4CCCC4)n(Cc4ccc(C)o4)c3C[C@H]2CN1C(=O)c1ccccc1`, the z-score is 0.252. Take `COCC(=C=CC[C@H](O)c1ccc(OCCO)cc1)C[C@H](O)c1cc(Cl)cc(Cl)c1O`: the z-score is -0.616.

A further assay in a line: compound effects on multiple myeloma cell viability – MM1S, calcein-AM fluorescence, 48 h, basal, profiling panel (AID 1165). As to conditions: higher = more signal.
Consider `C=CCC(OC(C)=O)[C@@H]1[C@@H](N(Cc2ccc(-c3ccccc3)cc2)C(=O)Cc2ccc(OC)cc2)c2cc(OCCCO)ccc2N1C(=O)c1ccc2ccccc2n1` (stereo partly specified), for which the z-score is 0.0474.

As to `COc1ccc(C#Cc2ccc3c(c2)[C@]2(C(=O)N3)[C@H](C(=O)NC[C@H](O)c3ccccc3)[C@H]3C(=O)O[C@H](c4ccccc4)[C@H](c4ccccc4)N3[C@@H]2c2ccc(OCCO)cc2)cc1`, the z-score is -1.82.

For `COCCOC(=O)N1C(=O)[C@@]2(c3cc(C#CC4(O)CCCCCC4)ccc31)[C@H](C(=O)N1CCCCCCC1)[C@H]1C(=O)O[C@H](c3ccccc3)[C@H](c3ccccc3)N1[C@@H]2c1ccccc1OCCO`, the z-score was -0.658. Regarding `COC(=O)c1ccc(OC)c(/C=C\CC(OC(C)=O)c2ccccc2)c1` (stereo unspecified), the z-score is -1.4. For the compound `Cc1ccc([C@H]2C(C(=O)O)=C[C@@H](C)N2S(=O)(=O)c2ccc(C)cc2)cc1`, the z-score is -1.35. In the case of `NCCCCCCNC(=O)[C@H]1C[C@H]2C(=O)NCC(=O)N2[C@H]1c1cccc(OCCO)c1`, the z-score was -0.0318. Regarding `COc1ccc(CCN2C(=O)[C@@]3(Cc4ccccc42)c2ccccc2C(=O)N(Cc2ccccc2Cl)[C@H]3c2ccc(CO)cc2)cc1`, the z-score is 0.23. For the compound `C=CC[C@@H](OC(=O)Nc1ccc(OC)cc1)c1ccc(O)c2ccccc12`, the z-score was -2.96. As for `CC(C)C[C@@H]1NC(=O)[C@@H]2C[C@H](C(=O)NCCCCCC[N+](C)(C)C)[C@H](c3ccc(O)cc3)N2C1=O`, the z-score was 0.305.

Turning to `O=C1C=CC(=O)[C@@H]2CC(COc3ccccc3)=C3[C@@H](CCc4ccccc4)OB(O)C[C@@H]3[C@H]12`, the z-score is -3.22. As to `CN(C)CCCCNC(=O)[C@H]1C[C@H]2C(=O)N[C@@H](Cc3ccccc3)C(=O)N2[C@H]1c1ccc(O)cc1`, the z-score is -0.417. As for `CCCC[C@H]1OB(O)C[C@H]2C1=C(C)C[C@H]1C(=O)N(Cc3ccccc3)C(=O)[C@H]12`, the z-score is -0.551. Same read-out and setting: the result for `C=C[C@@H](COC(C)=O)N(Cc1ccc([N+](=O)[O-])cc1)S(=O)(=O)c1ccc(Br)cc1` reads 1.3; that for `COc1ccc([Si](C)(C)[C@@H]2[C@@H](CCn3cc([C@H](O)c4ccccc4)nn3)O[C@]3(C(=O)N(Cc4ccc(N5C(=O)c6cccc7cccc5c67)cc4)c4ccccc43)[C@H]2C)cc1`, -0.709; that for `CC(C)(C)OC(=O)CC[C@@]1(C(=O)NCCN2CCOCC2)N=C(c2ccc(OCCCO)cc2)O[C@@H]1c1ccccc1`, 0.586. `O=C1O[C@@H](c2ccccc2)[C@@H](c2ccccc2)N2[C@@H](c3ccccc3OCCO)[C@]3(C(=O)Nc4ccc(C#CC5(O)CCCCCC5)cc43)[C@@H](C(=O)Nc3nc4ccccc4s3)[C@H]12`: the z-score was -3.22. For `COCCOC(=O)N1C(=O)[C@@]2(c3cc(C#CCNC(N)=O)ccc31)[C@H](c1ccc(OCCO)cc1)N1[C@H](c3ccccc3)[C@H](c3ccccc3)OC(=O)[C@H]1[C@@H]2C(=O)N1CCc2cc(OC)c(OC)cc2C1`, the z-score is 0.451. For the compound `CCOC(=O)C[C@H]1[C@H](OC(=O)c2ccc(C(=O)c3ccccc3)cc2)[C@@H](NC(=O)C2CCCCC2)c2cc(OCCCO)ccc2N1C(=O)c1ccccc1`, the z-score was -1.21.

For the compound `CC(C)=CCCC(C)=CC(O)C1C=CC2C(=O)N(c3ccccc3)C(=O)C2N1Nc1ccccc1` (stereo unspecified), the z-score is -1.77.
